Experimental data as given in the supplement of paper PMC10646978.
± gives the standard deviation.

Each molecule was assayed on RAW-Dual (murine macrophage reporter line) (assay: NF-kB reporter (SEAP) activity fold change vs agonist alone; higher = enhanced NF-kB activity). Conditions: modulator concentration 10 µM; agonist: MPLA […].
Procedure, shortened: (§1)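 RAW-Dual murine macrophage reporter cells were plated at 50 000 per well in 384-well plates, pin-transferred compound to 10 μM final, and pre-incubated for 1 hour at 37 °C before a PRR agonist was added and the cells incubated overnight. NF-κB activity was read from supernatant SEAP with QUANTI-Blue at 620 nm absorbance, and IRF activity from Lucia luciferase with QUANTI-Luc by luminescence. Each signal was expressed as fold change by dividing by the mean agonist-only control on the same plate. Two replicate plates were averaged, with errors obtained by propagation.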

| Compound | NF-kB reporter |
| --- | --- |
| CN(C)CCNC(=O)C(=O)NC(c1ccccc1)c1ccccc1 | 0.95 ± 0.027 |
| Cc1nc2n(c(=O)c1CCN1CCC(c3noc4cc(F)ccc34)CC1)CCCC2O (stereo not given) | 0.997 ± 0.11 |
| Cc1cnc2c(c1N1CCC(Cc3ccccc3)CC1)c(=O)n(C)c(=O)n2C | 0.996 ± 0.051 |
| COc1ccccc1OCC(O)CN1CCN(CC(=O)Nc2c(C)cccc2C)CC1 (stereo not given) | 1.06 ± 0.056 |
| COc1ccccc1N1CCN(CC(O)COc2cccc3ccccc23)CC1.Cl.Cl (stereo not given) | 0.725 ± 0.048 |
| COC(=O)C1=C(C)NC(C)=C(C(=O)OC(C)(C)CN(C)CCC(c2ccccc2)c2ccccc2)C1c1cccc([N+](=O)[O-])c1.Cl (stereo not given) | 1.98 ± 1 |
| CC[C@@H]1C(=O)N(C)c2cnc(Nc3ccc(C(=O)N[C@H]4CC[C@H](N5CCN(CC6CC6)CC5)CC4)cc3OC)nc2N1C(C)C | 4.21 ± 0.23 |
| O=C(O)c1cc2ccccc2[nH]1 | 1.02 ± 0.024 |
| CCCOc1ccc(-c2ccc(-c3nc(Cc4ccc(OC)c(OC)c4)no3)cc2)cc1 | 1.04 ± 0.097 |
| Cc1ccc(S(=O)(=O)n2cnc3ccccc32)cc1C | 1.07 ± 0.064 |
| CNCC[C@@H](Oc1cccc2ccccc12)c1cccs1 [Prestw-1708] | 1.18 ± 0.19 |
| CNC(=NC#N)NCCSCc1nc[nH]c1C | 1.03 ± 0.16 |
| CC(=NN1CCN(Cc2cccc3ccccc23)CC1)c1ccc(O)cc1 | 0.988 ± 0.026 |
| Nc1nc(N)c2nc(-c3ccccc3)c(N)nc2n1 | 0.891 ± 0.056 |
| O=C(O)CCCCC1SCC2NC(=O)NC21 (stereo not given) | 0.96 ± 0.078 |
| c1ccc(OCCOc2ccc(Nc3ccnc4cc5ccccc5cc34)cc2)cc1 | 1.8 ± 0.17 |
| CC(C)(C)NCC(=O)Nc1ccc(S(N)(=O)=O)cc1 | 1.06 ± 0.091 |
| CC(=O)Nc1ccc(S(=O)(=O)N2CCC(Oc3cc(C)nc(C)n3)C2)cc1 (stereo not given) | 1.04 ± 0.092 |
| O=Cc1c[nH]c2ccccc12 | 1.4 ± 0.23 |
| CN(C)CC(c1ccc(O)cc1)C1(O)CCCCC1 (stereo not given) | 0.893 ± 0.054 |

| Compound | NF-kB reporter |
| --- | --- |
| CCC1OC(=O)C(C)C(OC2CC(C)(OC)C(O)C(C)O2)C(C)C(OC2OC(C)CC(N(C)C)C2O)C(C)(O)CC(C)CN(C)C(C)C(O)C1(C)O (stereo not given) | 1.19 ± 0.029 |
| Cc1cc(C(=O)NCc2sc(-c3ccccc3Cl)nc2C)c(C)o1 | 1.09 ± 0.061 |
| COc1cc2ncnc(Nc3ccc(F)c(Cl)c3)c2cc1OCCCN1CCOCC1.Cl | 1.08 ± 0.1 |
| CN(C)c1nc(CNC(=O)CSc2nc3ccccc3o2)nc(N(C)C)n1 | 1.01 ± 0.067 |
| CCOc1ccc2nc(NC(=O)c3ccc(Br)cc3F)sc2c1 | 1 ± 0.041 |
| CCS(=O)(=O)c1ccc(-c2ccc(NC(=O)c3cccc(OC)c3OC)cc2)nn1 | 1.01 ± 0.1 |
| Cc1cn(-c2cc(NC(=O)c3ccc(C)c(Nc4nccc(-c5cnccn5)n4)c3)cc(C(F)(F)F)c2)cn1 | 0.982 ± 0.063 |
| CCN1CCN(c2nc3c(c(=O)[nH]c(=O)n3C)n2CC(O)COc2cc(C)ccc2C(C)C)CC1 (stereo not given) | 1.2 ± 0.064 |
| Cc1cc(C(O)CCNC(=O)COc2cccc3c2OC(C)(C)C3)c(C)o1 (stereo not given) | 1.01 ± 0.055 |
| CCOC(=O)Cc1nnnn1C | 1.01 ± 0.14 |
| CC[C@@]1(O)C(=O)OCc2c1cc1n(c2=O)Cc2cc3c(CN(C)C)c(O)ccc3nc2-1.Cl | 2.16 ± 0.11 |
| O=C(C=Cc1ccc(-c2cccc(Cl)c2)o1)c1ccc(Cl)cc1 | 0.857 ± 0.079 |
| COc1ccc(C(=O)Oc2ccc(-c3ccc(C)cc3)cc2)cc1OC | 1 ± 0.09 |
| C#Cc1cccc(Nc2ncnc3cc(OC)c(OCCCCCCC(=O)NO)cc23)c1 | 2.44 ± 0.12 |
| O=Cc1ccc(OCc2cccc([N+](=O)[O-])c2)c(Br)c1 | 1.09 ± 0.18 |
| O=C(CSc1nc(-c2ccccc2)c(-c2ccccc2)o1)N1CCOCC1 | 0.903 ± 0.054 |
| CN(C)c1ccc(C2N(C)c3ccccc3N2C)cc1 | 2.19 ± 0.2 |
| CC(C)(C)C1(O)CC(C(F)(F)F)=NN1C(=O)c1cccc([N+](=O)[O-])c1 (stereo not given) | 0.873 ± 0.052 |
| COc1ccc([N+](=O)[O-])cc1NC(=O)c1ccccc1SC | 0.88 ± 0.086 |
| CC(=O)c1cc(Cl)ccc1OC(=O)c1ccccc1Cl | 0.757 ± 0.062 |

Each molecule was assayed on RAW-Dual (murine macrophage reporter line) (assay: IRF reporter (Lucia luciferase) activity fold change vs agonist alone; higher = enhanced IRF activity). Conditions: modulator concentration 10 µM; agonist: 3'3'-cGAMP 10 ug/mL.
Procedure, shortened: as §1

| Compound | IRF reporter |
| --- | --- |
| CN(C)CCNC(=O)C(=O)NC(c1ccccc1)c1ccccc1 | 0.998 ± 0.042 |
| Cc1nc2n(c(=O)c1CCN1CCC(c3noc4cc(F)ccc34)CC1)CCCC2O (stereo not given) | 0.902 ± 0.038 |
| Cc1cnc2c(c1N1CCC(Cc3ccccc3)CC1)c(=O)n(C)c(=O)n2C | 1.06 ± 0.044 |
| COc1ccccc1OCC(O)CN1CCN(CC(=O)Nc2c(C)cccc2C)CC1 (stereo not given) | 0.967 ± 0.092 |
| COc1ccccc1N1CCN(CC(O)COc2cccc3ccccc23)CC1.Cl.Cl (stereo not given) | 0.654 ± 0.03 |
| COC(=O)C1=C(C)NC(C)=C(C(=O)OC(C)(C)CN(C)CCC(c2ccccc2)c2ccccc2)C1c1cccc([N+](=O)[O-])c1.Cl (stereo not given) | 0.132 ± 0.0065 |
| CC[C@@H]1C(=O)N(C)c2cnc(Nc3ccc(C(=O)N[C@H]4CC[C@H](N5CCN(CC6CC6)CC5)CC4)cc3OC)nc2N1C(C)C | 0.0547 ± 0.0068 |
| O=C(O)c1cc2ccccc2[nH]1 | 1.02 ± 0.071 |
| CCCOc1ccc(-c2ccc(-c3nc(Cc4ccc(OC)c(OC)c4)no3)cc2)cc1 | 0.978 ± 0.048 |
| Cc1ccc(S(=O)(=O)n2cnc3ccccc32)cc1C | 1.12 ± 0.042 |
| CNCC[C@@H](Oc1cccc2ccccc12)c1cccs1 [Prestw-1708] | 1.19 ± 0.076 |
| CNC(=NC#N)NCCSCc1nc[nH]c1C | 1.01 ± 0.032 |
| CC(=NN1CCN(Cc2cccc3ccccc23)CC1)c1ccc(O)cc1 | 0.849 ± 0.031 |
| Nc1nc(N)c2nc(-c3ccccc3)c(N)nc2n1 | 0.56 ± 0.017 |
| O=C(O)CCCCC1SCC2NC(=O)NC21 (stereo not given) | 0.953 ± 0.072 |
| c1ccc(OCCOc2ccc(Nc3ccnc4cc5ccccc5cc34)cc2)cc1 | 0.896 ± 0.035 |
| CC(C)(C)NCC(=O)Nc1ccc(S(N)(=O)=O)cc1 | 1.02 ± 0.049 |
| CC(=O)Nc1ccc(S(=O)(=O)N2CCC(Oc3cc(C)nc(C)n3)C2)cc1 (stereo not given) | 0.998 ± 0.08 |
| O=Cc1c[nH]c2ccccc12 | 0.982 ± 0.04 |
| CN(C)CC(c1ccc(O)cc1)C1(O)CCCCC1 (stereo not given) | 0.897 ± 0.045 |

| Compound | IRF reporter |
| --- | --- |
| CCC1OC(=O)C(C)C(OC2CC(C)(OC)C(O)C(C)O2)C(C)C(OC2OC(C)CC(N(C)C)C2O)C(C)(O)CC(C)CN(C)C(C)C(O)C1(C)O (stereo not given) | 0.727 ± 0.058 |
| Cc1cc(C(=O)NCc2sc(-c3ccccc3Cl)nc2C)c(C)o1 | 0.98 ± 0.047 |
| COc1cc2ncnc(Nc3ccc(F)c(Cl)c3)c2cc1OCCCN1CCOCC1.Cl | 0.193 ± 0.015 |
| CN(C)c1nc(CNC(=O)CSc2nc3ccccc3o2)nc(N(C)C)n1 | 0.959 ± 0.048 |
| CCOc1ccc2nc(NC(=O)c3ccc(Br)cc3F)sc2c1 | 0.873 ± 0.071 |
| CCS(=O)(=O)c1ccc(-c2ccc(NC(=O)c3cccc(OC)c3OC)cc2)nn1 | 1.05 ± 0.053 |
| Cc1cn(-c2cc(NC(=O)c3ccc(C)c(Nc4nccc(-c5cnccn5)n4)c3)cc(C(F)(F)F)c2)cn1 | 0.867 ± 0.032 |
| CCN1CCN(c2nc3c(c(=O)[nH]c(=O)n3C)n2CC(O)COc2cc(C)ccc2C(C)C)CC1 (stereo not given) | 1.1 ± 0.061 |
| Cc1cc(C(O)CCNC(=O)COc2cccc3c2OC(C)(C)C3)c(C)o1 (stereo not given) | 0.883 ± 0.038 |
| CCOC(=O)Cc1nnnn1C | 1 ± 0.026 |
| CC[C@@]1(O)C(=O)OCc2c1cc1n(c2=O)Cc2cc3c(CN(C)C)c(O)ccc3nc2-1.Cl | 2.12 ± 0.15 |
| O=C(C=Cc1ccc(-c2cccc(Cl)c2)o1)c1ccc(Cl)cc1 | 0.446 ± 0.031 |
| COc1ccc(C(=O)Oc2ccc(-c3ccc(C)cc3)cc2)cc1OC | 0.957 ± 0.069 |
| C#Cc1cccc(Nc2ncnc3cc(OC)c(OCCCCCCC(=O)NO)cc23)c1 | 0.563 ± 0.034 |
| O=Cc1ccc(OCc2cccc([N+](=O)[O-])c2)c(Br)c1 | 0.963 ± 0.045 |
| O=C(CSc1nc(-c2ccccc2)c(-c2ccccc2)o1)N1CCOCC1 | 0.954 ± 0.045 |
| CN(C)c1ccc(C2N(C)c3ccccc3N2C)cc1 | 0.939 ± 0.031 |
| CC(C)(C)C1(O)CC(C(F)(F)F)=NN1C(=O)c1cccc([N+](=O)[O-])c1 (stereo not given) | 1.01 ± 0.025 |
| COc1ccc([N+](=O)[O-])cc1NC(=O)c1ccccc1SC | 0.945 ± 0.031 |
| CC(=O)c1cc(Cl)ccc1OC(=O)c1ccccc1Cl | 0.543 ± 0.025 |
